Measurements published in paper PMC4336329 (PLoS ONE, 2015).
Out of some 310,000 compounds screened, about 14,000 (4.5%) showed an effect of 50% or more. Effects have a minus sign here. Many of the other results were omitted from the sample, so strong results are more common in it than they were.

Biological target: human ether-à-go-go-related gene (hERG) potassium channel (human, UniProt Q12809)
Assay: primary screen, population patch clamp on CHO cells stably expressing hERG; higher = less effect of the substance
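Note: peak tail current of the secondary pulse compared with the same well before compound.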

Sequence of human ether-à-go-go-related gene (hERG) potassium channel (Q12809 whole entry, looked up): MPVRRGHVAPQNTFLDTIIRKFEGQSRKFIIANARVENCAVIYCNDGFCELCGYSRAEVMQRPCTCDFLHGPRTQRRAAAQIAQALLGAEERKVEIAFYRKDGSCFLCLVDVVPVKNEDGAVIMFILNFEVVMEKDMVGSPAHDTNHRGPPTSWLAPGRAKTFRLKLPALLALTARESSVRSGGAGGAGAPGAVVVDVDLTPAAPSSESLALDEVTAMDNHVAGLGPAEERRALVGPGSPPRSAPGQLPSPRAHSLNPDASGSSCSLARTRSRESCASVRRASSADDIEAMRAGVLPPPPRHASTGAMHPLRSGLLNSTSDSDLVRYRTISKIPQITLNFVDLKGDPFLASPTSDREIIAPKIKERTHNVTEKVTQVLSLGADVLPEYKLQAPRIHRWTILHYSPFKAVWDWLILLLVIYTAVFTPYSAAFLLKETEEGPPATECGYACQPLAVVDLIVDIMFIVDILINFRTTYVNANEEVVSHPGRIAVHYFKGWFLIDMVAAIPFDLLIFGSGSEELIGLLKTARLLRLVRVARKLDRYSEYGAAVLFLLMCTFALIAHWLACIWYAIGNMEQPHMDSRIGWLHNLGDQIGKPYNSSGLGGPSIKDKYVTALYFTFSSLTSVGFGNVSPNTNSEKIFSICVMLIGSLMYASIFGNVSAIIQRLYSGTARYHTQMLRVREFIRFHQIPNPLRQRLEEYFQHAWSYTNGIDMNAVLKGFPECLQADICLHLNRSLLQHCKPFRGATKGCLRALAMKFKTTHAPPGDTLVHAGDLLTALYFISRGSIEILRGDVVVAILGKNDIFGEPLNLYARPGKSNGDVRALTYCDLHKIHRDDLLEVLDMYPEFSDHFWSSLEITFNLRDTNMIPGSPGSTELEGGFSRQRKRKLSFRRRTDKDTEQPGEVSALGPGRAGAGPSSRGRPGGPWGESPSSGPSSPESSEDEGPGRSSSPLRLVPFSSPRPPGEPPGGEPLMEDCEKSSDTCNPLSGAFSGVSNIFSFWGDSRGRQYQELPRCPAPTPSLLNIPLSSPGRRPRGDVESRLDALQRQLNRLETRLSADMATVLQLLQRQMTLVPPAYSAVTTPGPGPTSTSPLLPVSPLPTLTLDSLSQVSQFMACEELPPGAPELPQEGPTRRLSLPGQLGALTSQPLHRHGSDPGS

SMILES | hERG current change (%, negative = inhibition) at 10uM [%]
CN(C)S(=O)(=O)c1cc(NC(=O)CN2CCN(c3ccccc3F)CC2)ccc1Cl | 5.43
CCc1ccc(NC(=O)c2cccc(NC3=NC4CS(=O)(=O)CC4S3)c2)cc1 (centres unmarked) | 18
CC(=O)Nc1ccc(S(=O)(=O)N(c2cccnc2)S(=O)(=O)c2ccc(NC(C)=O)cc2)cc1 | -3.89
COC(=O)c1ccccc1NC(=O)N1CSC[C@H]1C(=O)OC | 15.8
O=C(NCc1ccccn1)C1(C(F)(F)F)C/C(=C\CCO)CCCO1 (centres unmarked) | 6.37
Cc1nc2nc(C)c(CCC(=O)N3CCN(c4ccccn4)CC3)c(C)n2n1 | -46.1
COc1cccc(-c2noc(CCC(=O)NC3CCCC3)n2)c1 | 7.42
O=C(c1cccc(S(=O)(=O)N2CCOCC2)c1)N(Cc1nnc(-c2ccccc2Cl)o1)C1CC1 | -24.9
COc1ccc(S(=O)(=O)NCC2CCCO2)cc1NC(=O)c1ccc(Cl)cc1 (centres unmarked) | -54
Cc1cc(Cl)c2oc(C(=O)N3CCC(O)(c4ccccc4)CC3)c(C)c2c1 | 8.87
COc1ccc(CCNS(=O)(=O)c2ccc3oc(C(=O)O)c(C)c3c2)cc1OC | 0.0936
CCCCNC(=O)NC1CCCC1 | 4.48
CCC(C)NC(=O)CN(c1ccc(Cl)c(Cl)c1)S(C)(=O)=O (centres unmarked) | 3.62
COCCN1C=C(C(=O)OC)C(c2ccccc2C(F)(F)F)C(C(=O)OC)=C1 | -8.36
Cc1cc(Cl)c(C)c(S(=O)(=O)N2CCN(CC(=O)N3CCOCC3)CC2)c1Cl | -64.8
COc1ccc(C[C@H]2CN3C(=NC[C@@H]3Cc3ccccc3)N2CCNC(=O)CCC2CCCCC2)cc1 | -73.7
O=C(NCCc1nc2ccccc2[nH]1)/C(=C/c1ccc2c(c1)OCO2)NC(=O)c1ccccc1Cl | -80.6
COc1ccc(C2=NCC(=O)N(CC(=O)NCc3ccco3)c3sc4c(c32)CCCC4)cc1OC | -17.3
Cc1sc2nc(CN3CCCC3)nc(N3CCC(C(N)=O)CC3)c2c1C | -3.64
CCOc1ccc(NC(=O)CN2CCN(CC(=O)Nc3cccc(F)c3)CC2)cc1 | -86.3
COC(=NC1CCCC1)C(O)c1c[nH]c2ccccc12 (centres unmarked) | -1.61
O=C(Nc1ccc(Br)cc1)NC1CCCCCCC1 | 2.29
CN(CC(=O)Nc1c(Cl)cccc1Cl)C(=O)c1ccc(-n2cncn2)c([N+](=O)[O-])c1 | 5.71
COc1cc(/C=N/NS(=O)(=O)c2ccc3ccccc3c2)ccc1OCCN1CCOCC1 | -39.5
C/C(=N\NC(=O)C1CC1)c1ccccc1O | 0.248
CCc1nnc(NC(=O)CSc2nnc3ncccn23)s1 | 19.2
CCOc1c2ccc(C(=O)N[C@H](C)C3CCCCC3)cc2nn1CCOC | -18.2

SMILES | hERG current change (%, negative = inhibition) at 10uM [%]
CCOC(=O)Cn1c(COc2ccccc2OC)[n+](C)c2ccccc21 | 7.4
CCn1c(SCC(=O)Nc2cc(C)nn2-c2ccccc2)nnc1-c1cccs1 | -12.9
CC(C)(C)OC(=O)NCCCCCNC(=O)c1[nH]cnc1C(=O)Nc1ccccc1 | -53.2
COc1cc(NC(=O)Nc2ccc3c(c2)OCO3)cc(OC)c1OC | 31.4
O=c1c2ccccc2nnn1CSc1nnc(-c2cccnc2)n1-c1ccccc1F | 11.5
Cc1ccc(-c2cc(C(=O)N3CCN(c4ccccc4O)CC3)c3ccccc3n2)cc1 | -1.9
Cc1ccc2c(c1)nnn2C1CCN(C(=O)C23CC4CC(CC(C4)C2)C3)CC1 | 1.11
CC(C)(C)C(=O)CN1C(=O)NC2(CCCc3ccccc32)C1=O (centres unmarked) | 14
Cc1cc(Br)ccc1NC(=O)CNC(=O)c1ccc(-n2cncn2)c([N+](=O)[O-])c1 | -59.9
Cc1ccc(Sc2cc(C(=O)NCCN(C)C)c3ccccc3n2)cc1 | -93.9
C=CCc1ccc(OCC(O)COc2ccc(CC=C)cc2OC)c(OC)c1 | -24.5
COc1ccc(S(=O)(=O)N(CC(=O)NCc2ccncc2)c2ccc(C)cc2)cc1OC | -6.77
O=C(c1cc(-c2ccc(Cl)cc2)on1)N1CCOCC1 | -0.136
CCOC(=O)c1[nH]cnc1C(=O)O | -2.12
CCN(CC(=O)Nc1ccccc1OC)C(=O)C1CCCC1 | 0.547
COC(=O)CCCC(=O)NC1CCCN(C2Cc3ccccc3C2)C1 (centres unmarked) | -10.6
COc1ccc(N=C2SCC(c3ccc([N+](=O)[O-])cc3)=NN2CCO)cc1 | -53.1
O=C(OCC(=O)N1CCc2ccccc2C1)c1ccc(Cl)c([N+](=O)[O-])c1 | -20.7
Cc1cccc(CS(=O)(=O)Cc2ccc(C(=O)NCCCN3CCOCC3)o2)c1 | -12.6
c1ccc2sc(C3CCN(Cc4nnnn4Cc4ccc5c(c4)OCO5)CC3)nc2c1 | -8.73
CC(OC(=O)C1CCCCC1)C(=O)Nc1cccc([N+](=O)[O-])c1 (centres unmarked) | -4.48
Cc1sc(NC(=O)c2ccco2)c(CN2CCCCC2)c1C | -49.9
Cc1cc(C)nc(-n2nc(C)cc2NC(=O)c2ccc(F)cc2F)n1 | -0.0513
CC1=C(C(=O)Nc2ccccc2)C(c2ccco2)C(C#N)=C(SCC(N)=O)N1 (centres unmarked) | -3.31
CCCCNC(=O)C1CCN(Cc2ccccn2)CC1 | 12
CC(Sc1ccccc1)C(=O)N1CCN(S(=O)(=O)c2ccccc2)CC1 (centres unmarked) | -8.83
